This passage reports activity change, positive = activation and Potency results from PubChem BioAssay AID1508624 (National Center for Advancing Translational Sciences (NCATS), 2021).

Each structure is given as a SMILES string. The whole screen tested about 48,000 compounds, of which about 120 (0.25%) were called active. A call without a number means that no potency is given here. Not shown: some 4% with an inconclusive outcome. This is one part of a sample in which actives are shown more often than they occur. A number with no mark means an inactive call. Calls follow the shape of the dose curve; as a rule, active = well fitted activation curve with a large enough effect; inconclusive = small, poorly fitted or top-dose-only effect, or another doubt; inactive = no such curve, though single readings can be large or run the other way.
Potency is read from the fitted curve at half-maximal effect.

The nature of the experiment: Primary qHTS for Identification of Small Molecule Activators of Huntingtin-Antisense Promoter Activity. Also: nearly all actives have a fitted effect of over 55% in size. Conditions: HEK293 HTT-AS promoter firefly luciferase reporter, 24 h; series mostly up to 57.5 µM. From the text: Assay Provider: Russell L. Margolis M.D.
Department Neurology, Johns Hopkins University School of Medicine, Baltimore, MD
Huntington's Disease (HD) is a neurodegenerative disorder caused by a CAG repeat expansion in exon 1 of huntingtin (HTT). While there are currently no disease-modifying treatments for HD, recent efforts have focused on development of nucleotide-based therapeutics to lower HTT expression. As an alternative to siRNA or oligonucleotide methods, we hypothesized that suppression of HTT expression might be accomplished by small molecules that either (1) directly decrease HTT expression by suppressing HTT promoter activity or (2) indirectly decrease HTT expression by increasing the promoter activity of HTT-AS, the gene antisense to HTT that appears to inhibit expression of HTT.
We developed and employed a high throughput screen for modifiers of HTT and HTT-AS promoter activity using luminescent reporter HEK293 cells; of the 52,041 compounds tested, we identified 898 replicable hits. We used a rigorous stepwise approach to assess compound toxicity and the capacity of the compounds to specifically lower huntingtin protein in 5 different cell lines, including HEK293 cells, HD lymphoblastoid cells, mouse primary neurons, HD iPSCs differentiated into cortical-like neurons, and HD hESCs. We found no compounds which were able to lower huntingtin without lowering cell viability in all assays, though the potential efficacy of a few compounds at non-toxic doses could not be excluded.
SEQUENCE No. (1, 2, 3, etc.); […] (e.g., Cells, Incubation, Reagent, etc.); VALUE and DESCRIPTION.
1; Reagent; 4 uL; 2,500 Hek293 luciferase reporter cells per wells
3; Compound; 23 nL; Control inhibitor / compound library
5; Reagent; 2.5 uL; Firefly Luc reagent; Dual-Glo Luciferase Reporter Assay System (Promega)
6; Time; 10 min; room temperature incubation
7; Detection; Luminescence; FLuc
NOTES (numbers refer to sequence above)
1; High-throughput screening, measuring luminescence from a Hek293 luciferase reporter, was performed in 1,536 well white-walled tissue-culture treated plates. 2,500 cells were plated in 4 µL of Opti-MEM per well using a Multidrop Combi Reagent Dispenser (ThermoFisher).
2; Assay plates were cultured for 24 hours.
3; Control inhibitor (PTC124; final concentration of 50 uM) and compound library (at final concentrations of 460 nM - 57.5 uM) were added to the assay plate using the Kalypsis Pintool Robotic System equipped with 1536 pinheads.
4; Cells were then incubated for 24 hours at 37 degrees C prior to luminescence measurements.
5; In all cases, luminescence was measured using the Dual-Glo Luciferase Reporter Assay System (Promega) following the manufacturer's instructions.
6; Room temperature incubation.
7; Luminescence signal was obtained using the PerkinElmer ViewLux plate reader. Results were normalized to vehicle control (0% activity) and zero RLU (-100% activity).
Background: Quantitative high-throughput screening tests each substance at several concentrations.
As for `COc1ccc(Cn2c(C(=O)O)c(CNCc3cccc(OC)c3)c3ccc(C)cc32)cc1`, the activity change, positive = activation entry is “inactive”.

In the case of `Cc1ccc(C)c(N2CCN(c3ccc4cc(S(=O)(=O)N5CCC(C)CC5)ccc4n3)CC2)c1`, the activity change, positive = activation result was “inactive”.

Take `COc1ccc(CNS(=O)(=O)c2cc3c4c(c2)CCN4C(=O)CC3)cc1`: the activity change, positive = activation entry is “inactive”. Turning to `COc1ccc(CC(=O)N2CC(=O)Nc3ccc(Br)cc3C2c2ccc(F)cc2)cc1OC` (centres undefined), the activity change, positive = activation result was “inactive”. Same read-out and setting: with `Cc1ccc(NC(=O)CSc2nc3c([nH]c4ccccc43)c(=O)n2-c2ccccc2)cc1Cl` the entry was “inactive”. Still for that read-out and setting: with `COC(=O)c1cc(NC(=O)CCS(=O)(=O)c2cc(Br)cc3c2N(C(=O)C2CC2)CC3)cc(C(=O)OC)c1` the entry was “inactive”; with `COc1ccc(Cn2c(=O)c3oc4ccccc4c3n(CC(=O)Nc3ccc(F)cc3F)c2=O)cc1`, “inactive”.

Turning to `CCOC(=O)c1c(NC(=O)Cc2coc3ccc(CC)cc23)sc2c1CCC2`, the activity change, positive = activation result was “inactive”. Same read-out and setting: next, `COC(=O)c1cccc(Cn2nnc3sc4c(c3c2=O)CCC(C(C)(C)C)C4)c1` (centres undefined): “inactive”. Take `Cc1ccc2nc(CNC(=O)c3ccccc3)[nH]c2c1`: the Potency was 4.47 µM (active). On to `CC1CCCCN1S(=O)(=O)c1ccc(F)c(C(=O)Nc2ccccc2C(F)(F)F)c1` (centres undefined), for which the activity change, positive = activation result was “inactive”. Still for that read-out and setting: next, `O=C(NCc1ccccc1)C(=O)NCC(c1ccco1)S(=O)(=O)c1ccc(Cl)cc1` (centres undefined): “inactive”; `O=C(NCc1ccc(Cl)cc1)c1ccc2c(c1)nnn2C1CCCC1`: “inactive”; `Cc1cccc(C(=O)N2CCc3cc(CNC(=O)Cc4ccc(F)cc4)ccc32)c1`: “inactive”. Same read-out and setting: next, `Cc1ccc(CNC(=O)Cn2c(=O)ccc3cc(S(=O)(=O)N4CCCC4)ccc32)cc1`: “inactive”. On the same count and under the same terms, next, `CCOC(=O)c1c(C)[nH]c(C)c1S(=O)(=O)N1CCCC(C(=O)NCc2ccccc2Cl)C1` (centres undefined): “inactive”; `COc1ccc(-c2nc3ccc(C(=O)NCc4ccc(C)cc4)cc3nc2-c2ccc(OC)cc2)cc1`: “inactive”; `CC(=O)c1ccc(NC(=O)c2nc(-c3ccc(C)cc3)n3c2CCCCC3)cc1`: “inactive”. For the compound `CCCNC(=O)C1CCN(c2nc3ccc(C)cc3[nH]2)CC1`, the activity change, positive = activation result was “inactive”. Still for that read-out and setting: with `Cc1ccc(C)c(Cn2c(C(=O)O)c(CNCc3cccs3)c3ccccc32)c1` the entry was “inactive”; with `CC[C@]12C=CCN3CC[C@@]4(c5cc([C@@]6(C(=O)OC)C[C@H]7C[C@@H](C(C)(F)F)CN(Cc8c6[nH]c6ccccc86)C7)c(OC)cc5N(C)[C@H]4[C@@](O)(C(=O)OC)[C@H]1OC(C)=O)[C@@H]32`, “inactive”; with `CCOc1cc(C=C2C(=O)N(c3ccccc3)N=C2C)cc(Cl)c1OCC(=O)OC`, “inactive”. Still for that read-out and setting: next, `CCOc1ccc(NC(=O)c2c(NCc3cccc(OC)c3OC)sc3c2CCC3)cc1`: “inactive”; `Cc1ccc(CNS(=O)(=O)c2ccc(-c3cc(C(F)(F)F)on3)s2)cc1`: “inactive”. On the same count and under the same terms, next, `Oc1ccccc1-c1nc2ccc(Cl)cn2c1Nc1ccc2c(c1)OCCO2`: “inactive”.

Consider `COc1cc2[nH]c(=O)n(Cc3ccc(C(=O)NCc4ccc(C)cc4)cc3)c(=O)c2cc1OC`, for which the activity change, positive = activation entry was “inactive”. With `CCOC(=O)c1cccc(NS(=O)(=O)c2cn(C)c(C)n2)c1`, the activity change, positive = activation result is “inactive”. Take `COc1ccc2c(c1)c(N1CCCC1=O)c(C(=O)Nc1ccccc1C(F)(F)F)n2C`: the activity change, positive = activation result is “inactive”. Consider `COc1ccc(-n2c(=O)c3sc4ccccc4c3n(CC(=O)Nc3cccc(C)c3)c2=O)cc1`, for which the activity change, positive = activation entry is “inactive”.

Take `CCn1c(C)c(C)c2cc(C(=O)N3CCN(c4cccc(C)c4C)CC3)ccc21`: the activity change, positive = activation result was “inactive”. Same read-out and setting: with `O=C(Nc1ccc(C(=O)OCc2cc(=O)n3nc(C4CC4)sc3n2)cc1)c1ccc(F)cc1` the entry was “inactive”; with `Cc1ccccc1Cn1nc(C)c(NC(=O)c2cc(-c3ccc(F)cc3)on2)c1C`, “inactive”. Same read-out and setting: next, `O=C(CN1CCSc2ccccc21)N1CCN(c2ccccc2)CC1`: “inactive”; `O=C(CN1C(=O)COc2ccc(S(=O)(=O)N3CCOCC3)cc21)N1CCN(c2cccc(Cl)c2)CC1`: “inactive”; `CCn1cc(C(=O)N2CCN(c3cc(C)ccc3C)CC2)c(=O)c2cc(S(=O)(=O)N(C)C3CCCCC3)ccc21`: “inactive”. On the same count and under the same terms, with `COc1ccc(C)cc1-n1c(-c2ccc(C)cc2)cc2c1CC(C)(C)CC2=O` the entry was “inactive”. Regarding `Cc1cc(Br)ccc1NC(=O)Cn1cnc2sc(C)c(S(=O)(=O)N3CCN(C)CC3)c2c1=O`, the activity change, positive = activation result was “inactive”. Still for that read-out and setting: with `COc1ccc(-c2nc3sc(CCNC(=O)C(C)(C)C)c(C)n3n2)cc1` the entry was “inactive”; with `Cc1ccc(-c2noc(-c3nnn(-c4cccc(C(F)(F)F)c4)c3N)n2)cc1`, “inactive”; with `Cc1nc(SCC(=O)Nc2ccc(C(=O)O)cc2)n[nH]1`, “inactive”. Still for that read-out and setting: next, `COc1cccc(C(c2c(O)cc(C)n(Cc3ccco3)c2=O)N2CCN(c3ccccc3)CC2)c1` (centres undefined): “inactive”; `O=C(CSc1nc2c(c(=O)[nH]1)CN(Cc1ccc3c(c1)OCO3)CC2)Nc1cc(F)ccc1F`: “inactive”; `COc1cc2ccccc2cc1C(=O)Nc1cccc(-c2nc3ccccc3o2)c1`: 4.7% [at 11.5 µM, percent change from vehicle, -100% = no light]. Still for that read-out and setting: next, `Cc1cc(C)c(NC(=O)Cn2c(SCC(=O)NCc3ccccc3)nc3ccccc32)c(C)c1`: “inactive”.
